# Measurements reported in paper PMC7862700, “An all-to-all approach to the identification of sequence-specific readers for epigenetic DNA modifications on cytosine”.
# Columns and labels:
# Experiment in all cases: DAPPL (digital affinity profiling via proximity ligation, sequencing); 10 mM Tris-HCl pH 7.5, 50 mM NaCl, 1 mM DTT, 4% glycerol, room temperature, 30 min; GST-TFs on glutathione beads, 16-mer random dsDNA library, 0.1% formaldehyde crosslink after washing; high values mean tight binding
# Settings in all cases: protein: recombinant; tags: N-terminal GST; dsDNA, one strand shown
# ETV1 = ETV1 (Homo sapiens, UniProt P50549 1-477)
# ETV1, sequence (P50549 whole entry, the tested form may be a part): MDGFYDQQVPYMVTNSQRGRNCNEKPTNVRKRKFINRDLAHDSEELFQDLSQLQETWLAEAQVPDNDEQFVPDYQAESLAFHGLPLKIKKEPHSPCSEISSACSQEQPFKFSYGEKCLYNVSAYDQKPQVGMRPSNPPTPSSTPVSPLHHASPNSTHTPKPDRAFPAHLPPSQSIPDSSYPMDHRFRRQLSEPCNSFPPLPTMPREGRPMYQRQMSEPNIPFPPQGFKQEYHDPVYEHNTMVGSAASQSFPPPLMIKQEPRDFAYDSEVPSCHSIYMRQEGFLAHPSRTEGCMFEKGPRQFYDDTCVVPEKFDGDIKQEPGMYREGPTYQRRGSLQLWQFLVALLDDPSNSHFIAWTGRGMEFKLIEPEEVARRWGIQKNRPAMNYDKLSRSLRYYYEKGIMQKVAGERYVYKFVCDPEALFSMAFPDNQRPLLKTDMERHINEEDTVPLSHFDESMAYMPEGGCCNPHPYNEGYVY
# Method in brief: (§1)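 After expression in yeast as GST fusions, human transcription factors were bound to glutathione beads, DNA-barcoded and mixed with a tag-only sample. The pools were incubated with 200 nmole of a 16-mer random double-stranded DNA library in Tris/NaCl/DTT/glycerol buffer (30 min, room temperature), washed and crosslinked with 0.1% formaldehyde. Proximity ligation with BsaI/T4 ligase ran for 1 h at 37 °C, before PCR amplification and sequencing on an Illumina NextSeq500. Binding signal is a hexamer's read frequency for a factor divided by its frequency for the tag-only sample.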
# ERF = target: T1, ERF (Homo sapiens, UniProt P50548 1-548)
# T1 sequence: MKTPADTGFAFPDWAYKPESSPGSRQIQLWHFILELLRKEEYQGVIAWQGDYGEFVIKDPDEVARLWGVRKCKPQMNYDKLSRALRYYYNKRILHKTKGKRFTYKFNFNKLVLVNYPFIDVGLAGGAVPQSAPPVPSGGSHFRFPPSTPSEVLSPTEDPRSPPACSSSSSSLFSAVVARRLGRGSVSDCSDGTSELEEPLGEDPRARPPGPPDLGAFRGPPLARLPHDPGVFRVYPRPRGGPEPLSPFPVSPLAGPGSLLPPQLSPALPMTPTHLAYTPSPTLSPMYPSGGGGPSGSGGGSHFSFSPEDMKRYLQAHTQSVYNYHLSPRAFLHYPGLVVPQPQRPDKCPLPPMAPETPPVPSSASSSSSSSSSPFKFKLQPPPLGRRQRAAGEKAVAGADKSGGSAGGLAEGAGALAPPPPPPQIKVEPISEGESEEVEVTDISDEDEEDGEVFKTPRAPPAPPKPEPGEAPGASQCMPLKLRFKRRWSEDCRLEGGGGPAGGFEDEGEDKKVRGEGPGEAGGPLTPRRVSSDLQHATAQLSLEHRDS
# Method in brief: as §1
# ETV3L = target: T2, ETV3L (Homo sapiens, UniProt Q6ZN32 1-361)
# T2 sequence: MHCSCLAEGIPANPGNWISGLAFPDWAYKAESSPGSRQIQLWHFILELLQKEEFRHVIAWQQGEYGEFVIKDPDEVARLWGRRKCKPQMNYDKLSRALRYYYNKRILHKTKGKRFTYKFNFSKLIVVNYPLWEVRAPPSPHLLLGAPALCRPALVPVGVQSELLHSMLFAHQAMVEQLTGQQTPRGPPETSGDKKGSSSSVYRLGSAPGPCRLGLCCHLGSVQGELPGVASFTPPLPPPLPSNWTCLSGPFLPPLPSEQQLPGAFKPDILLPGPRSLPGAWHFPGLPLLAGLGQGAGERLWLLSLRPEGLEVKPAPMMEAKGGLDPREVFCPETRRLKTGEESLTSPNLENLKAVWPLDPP
# Method in brief: as §1
# ETS2 = target: T3, ETS2 (Homo sapiens, UniProt P15036 1-469)
# T3 sequence: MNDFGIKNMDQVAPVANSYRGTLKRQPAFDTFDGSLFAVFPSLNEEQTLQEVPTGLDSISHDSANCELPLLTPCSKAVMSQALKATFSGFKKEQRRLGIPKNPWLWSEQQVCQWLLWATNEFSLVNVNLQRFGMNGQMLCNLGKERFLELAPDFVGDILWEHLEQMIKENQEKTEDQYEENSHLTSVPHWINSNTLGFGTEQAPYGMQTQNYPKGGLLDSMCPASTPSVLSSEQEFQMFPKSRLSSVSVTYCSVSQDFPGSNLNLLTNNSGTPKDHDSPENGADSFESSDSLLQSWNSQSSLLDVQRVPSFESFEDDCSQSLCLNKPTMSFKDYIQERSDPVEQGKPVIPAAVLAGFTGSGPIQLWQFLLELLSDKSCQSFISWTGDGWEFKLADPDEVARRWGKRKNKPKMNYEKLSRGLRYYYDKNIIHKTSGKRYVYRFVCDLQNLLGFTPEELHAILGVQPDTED
# Method in brief: as §1
# SPDEF = target: T4, SPDEF (Homo sapiens, UniProt O95238 1-335)
# T4 sequence: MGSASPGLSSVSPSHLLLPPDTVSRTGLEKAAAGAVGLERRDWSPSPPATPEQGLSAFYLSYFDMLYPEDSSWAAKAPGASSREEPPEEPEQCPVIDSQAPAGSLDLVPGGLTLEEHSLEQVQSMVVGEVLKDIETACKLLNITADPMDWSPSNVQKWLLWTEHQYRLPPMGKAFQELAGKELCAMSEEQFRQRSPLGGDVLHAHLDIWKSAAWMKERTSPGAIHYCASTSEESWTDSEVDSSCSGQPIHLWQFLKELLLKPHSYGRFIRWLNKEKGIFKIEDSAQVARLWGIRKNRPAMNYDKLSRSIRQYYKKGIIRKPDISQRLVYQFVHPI
# Method in brief: as §1
# ETV7 = target: T5, ETV7 (Homo sapiens, UniProt Q9Y603 1-341)
# T5 sequence: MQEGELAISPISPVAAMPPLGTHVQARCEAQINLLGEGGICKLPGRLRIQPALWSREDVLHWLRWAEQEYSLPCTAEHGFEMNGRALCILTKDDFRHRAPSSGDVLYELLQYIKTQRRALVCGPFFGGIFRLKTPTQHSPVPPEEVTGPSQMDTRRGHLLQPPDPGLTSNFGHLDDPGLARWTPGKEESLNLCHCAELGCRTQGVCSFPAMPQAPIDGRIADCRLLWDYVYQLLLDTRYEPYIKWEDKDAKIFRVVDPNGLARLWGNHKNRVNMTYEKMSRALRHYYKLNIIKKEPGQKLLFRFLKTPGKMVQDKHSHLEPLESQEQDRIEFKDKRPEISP
# Method in brief: as §1
# ELF5 = target: T6, ELF5 (Homo sapiens, UniProt Q9UKW6-2 1-255)
# T6 sequence: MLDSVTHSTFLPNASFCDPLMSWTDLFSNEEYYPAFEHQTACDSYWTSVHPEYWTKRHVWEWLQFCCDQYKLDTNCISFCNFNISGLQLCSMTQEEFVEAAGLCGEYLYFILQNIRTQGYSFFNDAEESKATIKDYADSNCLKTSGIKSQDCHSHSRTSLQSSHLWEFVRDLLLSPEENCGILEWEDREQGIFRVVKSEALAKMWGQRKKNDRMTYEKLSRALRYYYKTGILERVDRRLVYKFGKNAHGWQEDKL
# Method in brief: as §1
# ETV3 = target: T7, ETV3 (Homo sapiens, UniProt P41162-2 1-143)
# T7 sequence: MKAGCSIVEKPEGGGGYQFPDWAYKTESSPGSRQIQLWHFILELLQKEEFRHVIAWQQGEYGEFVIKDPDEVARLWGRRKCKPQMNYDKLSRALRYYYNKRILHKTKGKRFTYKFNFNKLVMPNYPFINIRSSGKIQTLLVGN
# Method in brief: as §1
# ETV6 = ETV6 (Homo sapiens, UniProt P41212 1-452)
# ETV6, sequence (P41212 whole entry): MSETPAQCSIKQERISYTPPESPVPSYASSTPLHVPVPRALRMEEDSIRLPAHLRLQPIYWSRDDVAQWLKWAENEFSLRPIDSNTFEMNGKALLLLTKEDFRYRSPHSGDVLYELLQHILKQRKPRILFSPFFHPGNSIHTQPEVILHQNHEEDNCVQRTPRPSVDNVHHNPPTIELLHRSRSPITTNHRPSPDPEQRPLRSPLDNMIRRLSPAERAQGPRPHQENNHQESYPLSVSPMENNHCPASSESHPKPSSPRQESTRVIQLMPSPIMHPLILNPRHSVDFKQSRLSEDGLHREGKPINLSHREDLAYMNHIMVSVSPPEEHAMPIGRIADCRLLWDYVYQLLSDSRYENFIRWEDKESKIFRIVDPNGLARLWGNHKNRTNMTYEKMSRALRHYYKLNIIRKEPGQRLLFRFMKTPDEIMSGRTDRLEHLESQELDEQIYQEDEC
# Method in brief: as §1
sequence,measurement,setting,value
GTCTCG,binding signal,ETV1,"1.35 fold enrichment (6-mer frequency, TF over GST control)"
same,binding signal,ERF,"1.29 fold enrichment (6-mer frequency, TF over GST control)"
same,binding signal,ETV3L,"1.29 fold enrichment (6-mer frequency, TF over GST control)"
same,binding signal,ETS2,"1.37 fold enrichment (6-mer frequency, TF over GST control)"
same,binding signal,SPDEF,"1.09 fold enrichment (6-mer frequency, TF over GST control)"
same,binding signal,ETV7,"1.28 fold enrichment (6-mer frequency, TF over GST control)"
same,binding signal,ELF5,"1.26 fold enrichment (6-mer frequency, TF over GST control)"
same,binding signal,ETV3,"1.33 fold enrichment (6-mer frequency, TF over GST control)"
same,binding signal,ETV6,"1.32 fold enrichment (6-mer frequency, TF over GST control)"
